Drawing on PubChem BioAssay, this text covers growth inhibition, inhibition and outcome for 20 compounds.

A number with no mark means an inactive call. For some of these results: Measured potencies and affinities stand elsewhere. Active and inactive are the calls of the source. Unless noted, how the calls were made is not given here.

The nature of experiment [1]: antimalarial activity against Dd2 strain (AID 2302;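 active means growth inhibition above 50% at the single 2 µM test dose, taken to imply half-maximal potency below 2 µM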;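 further: 0% = DMSO untreated growth and 100% = chloroquine plus artemisinin killed control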). To be noted: P. falciparum Dd2 in RBCs, LDH growth readout, 72 h; at 2 µM; hits give high values.
A short description of experiment [2]: HepG2 cytotoxicity, primary screen, cytotoxicity control for P. falciparum antimalarial project, cell-based, ATP luminescence (AID 2303;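 active means inhibition above 50%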;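 further: 0% = DMSO wells and 100% = digitonin-killed cells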). The settings on record: HepG2 viability, 24-48 h, at 10 µM, hits give high values.
For experiment [3], the target named is L-lactate dehydrogenase (Plasmodium falciparum (isolate CDC / Honduras)) (UniProt Q27743). Put plainly: PfLDH activity inhibition – cell lysate, 3D7 strain, counter-screen for P. falciparum growth inhibition project (AID 2304).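 Further: 0% = vehicle and 100% = reference inhibitor.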 The settings on record: P. falciparum 3D7 crude extract, LDH APAD/NBT absorbance; at 2 µM; hits give high values. (In general: A counterscreen serves to expose hits that act by an unwanted route or on another target.)

A short description of experiment [4]: inhibition of 3D7 malaria parasite growth – strain 3D7 (AID 2306).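 Further: 0% = DMSO wells and 100% = chloroquine plus artemisinin control wells.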 To be noted: P. falciparum 3D7 erythrocytic growth, LDH absorbance, 72 h; at 2 µM; hits give high values.
Experiment [5] concerns the target Calcium-dependent protein kinase 1 (Plasmodium falciparum (isolate 3D7)) (UniProt P62344). Put plainly: PfCDPK1 kinase inhibitors, biochemical, TCAMS library (AID 1159585; cut-off not given, nearly all actives have IC50 up to about 0.98 µM;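 further: inhibitors leave more ATP so luminescence rises with inhibition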). To be noted: recombinant PfCDPK1, Kinase-Glo ATP depletion luminescence. A general note: Kinase-Glo reads ATP consumption through a luciferase reaction.
Experiment [6] concerns the target Plasmodium falciparum protein kinase 6 (PK6, PF3D7_1337100) (UniProt Q8IDW1). Put plainly: PfPK6 kinase inhibitors, biochemical, TCAMS library (AID 1159586). To be noted: recombinant PfPK6, Kinase-Glo ATP depletion luminescence.
Experiment [7] concerns the target Protein kinase 7 (PK7), Plasmodium falciparum 3D7 (PF3D7_0213400) (UniProt Q7YTF7). Put plainly: inhibition of Plasmodium PK7 catalytic activity – biochemical, TCAMS antimalarial set, Kinase-Glo luminescence (AID 1159587). The settings on record: recombinant PfPK7, Kinase-Glo ATP depletion luminescence.
The target of experiment [8] is Calcium-dependent protein kinase 4 (Plasmodium falciparum (isolate 3D7)) (UniProt Q8IBS5). Put plainly: PfCDPK4 kinase inhibitors, biochemical, TCAMS library (AID 1159588; cut-off not given, nearly all actives have IC50 up to about 0.91 µM). To be noted: recombinant PfCDPK4, Kinase-Glo ATP depletion luminescence.
Sequence of Calcium-dependent protein kinase 4 (Plasmodium falciparum (isolate 3D7)) (Q8IBS5 whole entry, looked up): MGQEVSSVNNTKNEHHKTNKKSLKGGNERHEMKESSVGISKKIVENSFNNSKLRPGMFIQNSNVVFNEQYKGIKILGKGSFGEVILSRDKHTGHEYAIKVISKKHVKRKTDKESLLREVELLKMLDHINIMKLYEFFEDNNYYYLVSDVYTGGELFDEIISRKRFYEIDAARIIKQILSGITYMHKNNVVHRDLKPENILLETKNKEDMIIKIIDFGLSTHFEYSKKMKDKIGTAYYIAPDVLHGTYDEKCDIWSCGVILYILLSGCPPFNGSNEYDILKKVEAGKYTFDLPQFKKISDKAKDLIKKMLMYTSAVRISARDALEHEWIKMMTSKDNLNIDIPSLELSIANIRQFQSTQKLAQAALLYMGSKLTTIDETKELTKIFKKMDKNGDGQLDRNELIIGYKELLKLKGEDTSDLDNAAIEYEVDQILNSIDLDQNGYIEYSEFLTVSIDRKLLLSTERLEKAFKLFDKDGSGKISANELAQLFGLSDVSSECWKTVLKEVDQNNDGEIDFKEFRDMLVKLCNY

Sequence of L-lactate dehydrogenase (Plasmodium falciparum (isolate CDC / Honduras)) (Q27743 whole entry, looked up): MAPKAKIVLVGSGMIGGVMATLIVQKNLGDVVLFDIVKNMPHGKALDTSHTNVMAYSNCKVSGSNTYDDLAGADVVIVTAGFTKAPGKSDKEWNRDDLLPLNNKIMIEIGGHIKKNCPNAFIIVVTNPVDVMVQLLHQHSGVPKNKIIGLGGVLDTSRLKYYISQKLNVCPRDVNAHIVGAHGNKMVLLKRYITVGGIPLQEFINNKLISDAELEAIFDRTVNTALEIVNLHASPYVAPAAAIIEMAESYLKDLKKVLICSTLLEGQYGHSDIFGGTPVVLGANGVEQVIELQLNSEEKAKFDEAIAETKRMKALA
Sequence of Protein kinase 7 (PK7), Plasmodium falciparum 3D7 (PF3D7_0213400) (Q7YTF7 1-343): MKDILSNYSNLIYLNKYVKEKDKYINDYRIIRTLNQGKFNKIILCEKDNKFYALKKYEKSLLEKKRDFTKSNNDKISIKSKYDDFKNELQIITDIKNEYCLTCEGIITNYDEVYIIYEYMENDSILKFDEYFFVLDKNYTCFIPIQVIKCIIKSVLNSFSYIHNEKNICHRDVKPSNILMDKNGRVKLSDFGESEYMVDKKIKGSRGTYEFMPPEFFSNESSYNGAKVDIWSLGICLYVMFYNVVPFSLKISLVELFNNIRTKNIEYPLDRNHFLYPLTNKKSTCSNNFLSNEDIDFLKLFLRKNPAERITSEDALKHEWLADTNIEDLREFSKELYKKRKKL
Sequence of Calcium-dependent protein kinase 1 (Plasmodium falciparum (isolate 3D7)) (P62344 whole entry, looked up): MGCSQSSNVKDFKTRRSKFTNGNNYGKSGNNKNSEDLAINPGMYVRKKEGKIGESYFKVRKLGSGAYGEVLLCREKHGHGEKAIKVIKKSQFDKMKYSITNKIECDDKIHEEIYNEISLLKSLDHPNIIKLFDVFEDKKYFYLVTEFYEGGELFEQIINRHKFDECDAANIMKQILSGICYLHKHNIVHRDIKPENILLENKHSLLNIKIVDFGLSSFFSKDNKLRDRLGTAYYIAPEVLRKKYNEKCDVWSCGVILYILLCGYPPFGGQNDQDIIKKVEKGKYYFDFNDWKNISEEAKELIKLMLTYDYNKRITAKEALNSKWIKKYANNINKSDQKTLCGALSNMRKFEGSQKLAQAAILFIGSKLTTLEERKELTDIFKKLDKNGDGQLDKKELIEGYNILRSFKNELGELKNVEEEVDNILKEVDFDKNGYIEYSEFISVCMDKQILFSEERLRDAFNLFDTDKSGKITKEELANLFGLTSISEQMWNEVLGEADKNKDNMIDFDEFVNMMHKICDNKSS
Sequence of Plasmodium falciparum protein kinase 6 (PK6, PF3D7_1337100) (Q8IDW1 1-305): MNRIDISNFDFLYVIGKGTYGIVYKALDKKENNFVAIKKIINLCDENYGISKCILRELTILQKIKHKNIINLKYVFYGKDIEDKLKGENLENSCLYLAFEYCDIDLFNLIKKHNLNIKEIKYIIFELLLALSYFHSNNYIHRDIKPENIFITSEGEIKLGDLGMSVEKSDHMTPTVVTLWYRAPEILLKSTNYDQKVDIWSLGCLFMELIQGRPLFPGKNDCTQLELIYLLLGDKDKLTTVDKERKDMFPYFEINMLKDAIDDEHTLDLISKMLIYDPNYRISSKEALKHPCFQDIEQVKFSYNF

Turning to `Cc1cc(N[C@@H](CC(C)C)C(=O)Nc2ccccc2)nc(Nc2ccccc2)n1`, the figures for the growth inhibition in experiment [1] and in experiment [4] were 93% (active) and 99% (active), respectively. The inhibition in experiment [2] was -2%; in experiment [3], -1%. In addition, the outcome in experiment [5], in experiment [6], in experiment [7] and in experiment [8] was inactive.

Regarding `Cc1noc(C)c1-c1ccc2c(Nc3ccc(C#N)cc3)c(C(N)=O)cnc2c1`, the growth inhibition in experiment [1] is 73% (active); in experiment [4], 97% (active). For the same compound, the results for the inhibition in experiment [2] and in experiment [3] were 6% and 7%, respectively. For the same compound, the outcome in experiment [5], in experiment [6], in experiment [7] and in experiment [8] was inactive.

Take `CN1CCN(Cc2ccc(-c3ccc4c(Nc5cc(O)c(F)cc5Cl)ccnc4c3)o2)CC1`: the growth inhibition in experiment [1] was 99% (active); in experiment [4] it was 101% (active). The inhibition in experiment [2] was 27%; in experiment [3] it was 3%. Besides, the result in experiment [5], in experiment [6], in experiment [7] and in experiment [8] was inactive.

On to `COc1c(C2CCN(CCCCNC(=O)c3cccc(-c4ccc(C(F)(F)F)cc4)c3)CC2)ccc2c1CCCC2`, for which the growth inhibition was 45% in experiment [1] and 92% (active) in experiment [4]. Besides, the inhibition is 50% (active) in experiment [2] and -4% in experiment [3]. Also, the result in experiment [5], in experiment [6], in experiment [7] and in experiment [8] was inactive.

Take `CCN1CCC(N(Cc2ccc(-c3ccc(C(F)(F)F)cc3)cc2)C(=O)Cn2c(CCc3cccc(F)c3F)cc(=O)c3ccccc32)C1` (stereo not given): the growth inhibition in experiment [1] was 84% (active); in experiment [4], 93% (active). Moreover, the inhibition in experiment [2] is 43%; in experiment [3], 3%. In addition, the result in experiment [5], in experiment [6], in experiment [7] and in experiment [8] was inactive.

In the case of `OC(CNCCCc1ccccc1)c1cc(OCc2ccccc2)cc(OCc2ccccc2)c1` (stereo not given), the growth inhibition in experiment [1] was 85% (active); in experiment [4], 93% (active). The inhibition in experiment [2] is 8%; in experiment [3], 4%. Further, the outcome in experiment [5], in experiment [6], in experiment [7] and in experiment [8] was inactive.

Regarding `O=C(CCCCCNC(=O)c1ccc(O)c(-c2ccc(Cl)c(Cl)c2)c1)NCCN1CCOCC1`, the growth inhibition in experiment [1] was 0%; in experiment [4] it was 95% (active). The inhibition in experiment [2] is -7%; in experiment [3], -3%. Also, the outcome in experiment [5], in experiment [6], in experiment [7] and in experiment [8] was inactive.

As to `COc1ccc(Nc2nccc(-c3ccc4c(-c5ccsc5)cnc(N)c4c3)n2)cc1`, the growth inhibition in experiment [1] was 98% (active); in experiment [4], 101% (active). In addition, the inhibition in experiment [2] was 38%; in experiment [3], -1%. The outcome in experiment [5], in experiment [6], in experiment [7] and in experiment [8] was inactive.

Turning to `Cc1ccn2c(C(=O)N3CCN(c4cccc5c4nc(-c4ccoc4)n5Cc4ccccn4)CC3)c(C)nc2c1`, the growth inhibition in experiment [1] was 99% (active); in experiment [4], 98% (active). The inhibition in experiment [2] was 2%; in experiment [3], -1%. The result in experiment [5], in experiment [6], in experiment [7] and in experiment [8] was inactive.

As for `CC(Sc1nc2sccc2c(=O)n1C)C(=O)Nc1ccc2c(c1)OCO2` (stereo not given), the growth inhibition in experiment [1] and in experiment [4] was 100% (active) throughout. Also, the inhibition in experiment [2] was 5%; in experiment [3] it was 4%. In addition, the result in experiment [5], in experiment [6], in experiment [7] and in experiment [8] was inactive.

For the compound `CCCCCCCC1CC(CC(=O)Nc2ccnc3ccc(OC)cc23)CN1` (stereo not given), the results for the growth inhibition in experiment [1] and in experiment [4] were 58% (active) and 90% (active), respectively. Also, the inhibition in experiment [2] is 22%; in experiment [3], -2%. Besides, the result in experiment [5], in experiment [6], in experiment [7] and in experiment [8] was inactive.

On to `CCN(CC)S(=O)(=O)c1ccc(Cl)c(C(=O)Nc2ccc3nc(C)sc3c2)c1`, for which the growth inhibition in experiment [1] was 94% (active); in experiment [4], 96% (active). In addition, the inhibition is 9% in experiment [2] and -4% in experiment [3]. Also, the result in experiment [5], in experiment [6], in experiment [7] and in experiment [8] was inactive.

Turning to `CCNc1cc(C(=O)N[C@@H](Cc2ccccc2)[C@H](O)CNC(C)(C)Cc2cccc(OC)c2)cc(N2CCCC2=O)c1`, the growth inhibition in experiment [1] was 97% (active); in experiment [4] it was 99% (active). The inhibition was 7% in experiment [2] and -8% in experiment [3]. Moreover, the result in experiment [5], in experiment [6], in experiment [7] and in experiment [8] was inactive.

`Cc1cccc2[nH]c(-c3cccc(-c4ccc(NC(=O)Nc5ccc(Cl)cc5)cc4)c3)nc12`: the growth inhibition in experiment [1] was 96% (active); in experiment [4], 100% (active). Moreover, the inhibition in experiment [2] is 63% (active); in experiment [3], 0%. In addition, the result in experiment [5], in experiment [6], in experiment [7] and in experiment [8] was inactive.

Turning to `CCCCCCNCc1c(O)ccc2c(CNCCCCCC)c(O)ccc12`, the growth inhibition in experiment [1] is 100% (active); in experiment [4], 102% (active). The inhibition in experiment [2] was 22%; in experiment [3], -1%. In addition, the result in experiment [5], in experiment [6], in experiment [7] and in experiment [8] was inactive.

In the case of `CCN(CC)CCCCNc1cc(-c2[nH]c(C(C)(C)C)nc2-c2ccc3cc(OC)ccc3c2)ccn1`, the growth inhibition was 76% (active) in experiment [1] and 85% (active) in experiment [4]. For the same compound, the inhibition in experiment [2] is 23%; in experiment [3], 5%. The outcome in experiment [5], in experiment [6], in experiment [7] and in experiment [8] was inactive.

Regarding `CC(C)CCN1CCC(Oc2ccc(NC(=O)c3cccs3)cc2Cl)C1` (stereo not given), the growth inhibition in experiment [1] is 93% (active); in experiment [4] it was 94% (active). Also, the figures for the inhibition in experiment [2] and in experiment [3] were 17% and 2%, respectively. Further, the outcome in experiment [5], in experiment [6], in experiment [7] and in experiment [8] was inactive.

`CN1CCN(c2cc3c(cc2Cl)CCN3C(=O)Cc2ccc(Cl)c(NC(=O)Nc3cccc([N+](=O)[O-])c3)c2)CC1`: the growth inhibition is 51% (active) in experiment [1] and 99% (active) in experiment [4]. The figures for the inhibition in experiment [2] and in experiment [3] were -1% and -7%, respectively. The result in experiment [5], in experiment [6], in experiment [7] and in experiment [8] was inactive.

`CN1CCN(c2ccc(-c3cc(-c4cc(F)c(F)c(F)c4)cnc3N)cc2)CC1`: the growth inhibition was 12% in experiment [1] and 88% (active) in experiment [4]. The inhibition in experiment [2] was 58% (active); in experiment [3], -4%. The outcome in experiment [5], in experiment [6], in experiment [7] and in experiment [8] was inactive.

On to `O=C(Nc1ccc(S(=O)(=O)N2CCCCCC2)cc1)c1cc(-c2ccccc2O)n[nH]1`, for which the growth inhibition in experiment [1] is 76% (active); in experiment [4], 100% (active). The inhibition in experiment [2] is 16%; in experiment [3], 6%. For the same compound, the result in experiment [5], in experiment [6], in experiment [7] and in experiment [8] was inactive.

Broadly, the inhibition is the drop in the measured response relative to a control, in per cent.
